Measured values from PubChem BioAssay (NCATS).
A number with no mark means an inactive call. The call rests on the fitted dose curve.

target: Glucocorticoid receptor (Homo sapiens) (UniProt P04150); test: GR-EFC Redistribution (AID 451); settings: CHO-K1 GR-EFC translocation, beta-gal luminescence, 2 h
Source text: NIH Molecular Libraries Screening Centers Network [MLSCN]
NIH Chemical Genomics Center [NCGC]
The glucocorticoid receptor (GR) is a cytoplasmic receptor that belongs to the nuclear receptor family of ligand-dependent transcription factors. Upon glucocorticoid binding to its receptor, the glucocorticoid-GR complex translocates into the nucleus, where it binds as a dimer to specific DNA sequences (glucocorticoid response elements), enhancing or suppressing transcription of a wide variety of glucocorticoid-responsive genes. In addition to their important roles in normal physiology and metabolism, glucocorticoids are administered exogenously as treatments for a wide variety of allergic, autoimmune, and neoplastic conditions. Identification of compounds that modulate aspects of GR signalling would be useful in dissecting glucocorticoid response pathways as well as developing GR modulators with more targeted clinical effects.
Traditionally, GR modulators have been identified using receptor binding or direct transactivation assays. However, assays for glucocorticoid-dependent nuclear translocation can also be used to screen for compounds affecting GR signaling.
Immunocytochemical staining has been used to assay for GR translocation, but is not suitable for high throughout screening due to the multiple reagent addition and wash steps required. Recently, a novel cell-based GR assay in Enzyme Fragment Complementation (EFC) format was developed by DiscoveRx (Fremont, CA). The assay uses EFC of b-galactosidase (b-gal) as an indicator of GR-translocation in engineered CHO-K1 biosensor cells. The enzyme acceptor (EA) fragment of b-gal resides in the nucleus , as designed through the use of a proprietary set of sequence additions and modifications. The small peptide enzyme donor (ED) fragment of b-gal is fused directly to the C-terminus of GR, and is localized in the cytoplasm is the absence of receptor signaling. Upon binding to a GR ligand, the complex translocates to the nucleus, where intact enzyme activity is restored by complementation and b-gal activity is detected. We optimized this GR-EFC assay in homogenous 1536-well plate assay format for high throughput screening.
NCGC Assay Protocol Summary:
CHO-K1 cells stably expressing NLS-enzyme acceptor fragment (EA) of b-gal and GR-enzyme donor (ED) fragment of b-gal were maintained in F12 medium (Invitrogen, Carlsbad, CA) at 37 Celsius degrees under a humidified atmosphere containing 5% CO2 and 95% air. The medium contained 10% FBS, 2 mM L-glutamine, 50 U/ml penicillin 50 ug/ml streptomycin, and 250 ug/ml hygromycin and 500 ug/ml G418 (Invitrogen).
GR-translocation was measured beta-gal enzyme activity using the PathHunter Detection Kit containing cell membrane permeablizing reagent and beta-gal substrate (DiscoveRx, Fremont, CA). All compounds were screened as titrations from 0.6 nM to 46 uM final concentration. The assay was performed in 1536-well format as follows:
5 uL cell suspension (1,000 cells)/well
Incubation at 37 Celsius degrees for two hours
1.25 uL 1X detection buffer from the kit supplied by DiscoveRx
Incubation at room temperature for one hour
Read plate in luminescence mode in ViewLux plate reader (PerkinElmer)
Keywords: NIH Roadmap, MLSCN, MLI, MLSMR, GR-EFC, GREFC, qHTS, NCGC
Potency means the concentration at half of the fitted maximal effect.

Chain of Glucocorticoid receptor (Homo sapiens) (P04150 whole entry, looked up): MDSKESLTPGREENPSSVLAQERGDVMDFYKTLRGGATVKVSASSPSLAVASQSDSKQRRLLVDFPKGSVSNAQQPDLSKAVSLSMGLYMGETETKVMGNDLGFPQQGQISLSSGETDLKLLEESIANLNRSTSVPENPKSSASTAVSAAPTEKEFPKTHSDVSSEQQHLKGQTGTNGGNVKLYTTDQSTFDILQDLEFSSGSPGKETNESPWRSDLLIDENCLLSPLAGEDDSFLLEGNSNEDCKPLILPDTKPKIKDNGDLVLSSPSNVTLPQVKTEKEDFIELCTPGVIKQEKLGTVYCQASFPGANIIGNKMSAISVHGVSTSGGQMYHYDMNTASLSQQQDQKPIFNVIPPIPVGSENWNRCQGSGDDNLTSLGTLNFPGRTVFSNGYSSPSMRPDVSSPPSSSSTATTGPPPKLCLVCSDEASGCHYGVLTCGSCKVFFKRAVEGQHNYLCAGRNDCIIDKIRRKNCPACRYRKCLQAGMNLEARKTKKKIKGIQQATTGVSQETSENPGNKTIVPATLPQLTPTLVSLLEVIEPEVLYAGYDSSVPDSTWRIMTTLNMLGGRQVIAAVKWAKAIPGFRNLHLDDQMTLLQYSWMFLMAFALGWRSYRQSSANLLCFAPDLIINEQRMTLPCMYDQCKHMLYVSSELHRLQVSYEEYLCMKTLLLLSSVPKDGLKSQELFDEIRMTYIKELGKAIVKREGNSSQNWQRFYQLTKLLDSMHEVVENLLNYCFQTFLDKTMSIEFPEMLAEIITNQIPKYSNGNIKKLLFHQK

Compound	Potency [µM]
NCCC[C@@H](CC(=O)N[C@@H]1CCCC[C@H]1C(=O)N[C@H](CC(=O)N[C@@H](CCC(=O)O)CC(=O)O)Cc1ccccc1)NC(=O)C[C@H](CO)NC(=O)[C@@H]1CCCC[C@H]1N	> 46
CC(C)[C@@H](CC(=O)N[C@@H]1CCNC[C@H]1C(=O)N[C@H](CC(=O)N[C@@H](CCC(=O)O)CC(=O)O)Cc1c[nH]c2ccccc12)NC(=O)C[C@H](Cc1c[nH]c2ccccc12)NC(=O)[C@@H]1CNCC[C@H]1N	> 46
CC(C)C[C@@H](CC(=O)N[C@H](CC(=O)N[C@@H]1CCNC[C@H]1C(=O)N[C@H](CC(=O)N[C@@H](CCC(=O)O)CC(=O)O)CC(C)C)C(C)C)NC(=O)[C@@H]1CCCC[C@H]1N	> 46
NCCC[C@@H](CC(=O)N[C@@H]1CCCC[C@H]1C(=O)N[C@H](CC(=O)N[C@@H](CCC(=O)O)CC(=O)O)Cc1c[nH]c2ccccc12)NC(=O)C[C@H](Cc1c[nH]c2ccccc12)NC(=O)[C@@H]1CNCC[C@H]1N	> 46
CC(=O)c1c(O)c(C)c(O)c2c1OC1=CC(=O)[C@H](C(C)=O)C(=O)[C@]12C	> 46
CC(=O)OC[C@@H]1O[C@@H](Oc2cc(OC(C)=O)c3c(=O)cc(-c4ccc(OC(C)=O)c(OC(C)=O)c4)oc3c2)[C@H](OC(C)=O)[C@H](OC(C)=O)[C@@H]1OC(C)=O	> 46
COc1cccc(-c2oc3ccccc3c(=O)c2O)c1	> 46
CC(=O)[C@@H]1[C@H]2[C@@H](C(=O)[C@H]3OC[C@H]2O3)[C@@H]2C=Cc3ccccc3N12	> 46
CC(C)C[C@@H](CC(=O)N[C@@H](CCC(=O)O)CC(=O)O)NC(=O)[C@@H]1CNCC[C@H]1NC(=O)C[C@H](CCCN)NC(=O)C[C@H](Cc1c[nH]c2ccccc12)NC(=O)[C@@H]1CCCC[C@H]1N	> 46
CC(C)C[C@@H](CC(=O)N[C@@H](CCC(=O)O)CC(=O)O)NC(=O)[C@@H]1CNCC[C@H]1NC(=O)C[C@@H](NC(=O)C[C@H](CO)NC(=O)[C@@H]1CNCC[C@H]1N)C(C)C	> 46
NCCC[C@@H](CC(=O)N[C@@H]1CCCC[C@H]1C(=O)N[C@H](CC(=O)N[C@@H](CCC(=O)O)CC(=O)O)Cc1c[nH]c2ccccc12)NC(=O)C[C@H](Cc1c[nH]c2ccccc12)NC(=O)[C@@H]1CCCC[C@H]1N	> 46
COc1cc([C@@H]2Oc3cc([C@H]4Oc5cc(O)cc(O)c5C(=O)[C@H]4O)ccc3O[C@H]2CO)ccc1O	> 46
COCCNc1nc(-c2ccc(N(C)C)cc2)nc2ccccc12	> 46
CC(C)(C)c1cc(Br)c(O)c(CN(Cc2cc(C(C)(C)C)cc(Br)c2O)C2CCCCC2)c1	> 9.22
CC(C)C[C@@H](CC(=O)N[C@@H](CCC(=O)O)CC(=O)O)NC(=O)[C@@H]1CCCC[C@H]1NC(=O)C[C@H](CCCN)NC(=O)C[C@H](Cc1c[nH]c2ccccc12)NC(=O)[C@@H]1CNCC[C@H]1N	> 46
NCCC[C@@H](CC(=O)N[C@@H]1CCNC[C@H]1C(=O)N[C@H](CC(=O)N[C@@H](CCC(=O)O)CC(=O)O)Cc1ccccc1)NC(=O)C[C@H](CO)NC(=O)[C@@H]1CNCC[C@H]1N	> 46
CCCCC[C@H](O)c1cccc(OCc2ccc3ccccc3n2)c1	> 46
O=C(O)[C@H]1C[C@@H](CP(=O)(O)O)CCN1	> 46
CC(=O)O[C@H]1C(=O)[C@]2(C)[C@H]([C@H](OC(=O)c3ccccc3)[C@@]3(O)C[C@H](OC(=O)[C@@H](O)[C@@H](NC(=O)c4ccccc4)c4ccccc4)C(C)=C1C3(C)C)[C@]1(OC(C)=O)CO[C@@H]1C[C@@H]2O	> 46
CC(C)C[C@@H](CC(=O)N[C@@H](CCC(=O)O)CC(=O)O)NC(=O)[C@@H]1CNCC[C@H]1NC(=O)C[C@H](CCCN)NC(=O)C[C@H](Cc1ccccc1)NC(=O)[C@@H]1CNCC[C@H]1N	> 46

Compound	Potency [µM]
O=C1c2c(O)cc(O)cc2O[C@@H](c2ccc(O)c(O)c2)[C@H]1O	> 46
COc1ccc2c(c1)CN([C@H](C)[C@@H]1CC[C@@H]3[C@H]4CC[C@H]5C[C@@H](O)CC[C@@]5(C)[C@H]4CC[C@]31C)CO2	> 9.22
NCCC[C@@H](CC(=O)N[C@@H]1CCCC[C@H]1C(=O)N[C@H](CC(=O)N[C@@H](CCC(=O)O)CC(=O)O)Cc1ccccc1)NC(=O)C[C@H](Cc1ccccc1)NC(=O)[C@@H]1CNCC[C@H]1N	> 46
CN(CCc1ccc(Cl)c(Cl)c1)CCN1CCCCCC1	> 46
COc1cc2c(cc1OC)-c1c(OC)c(OC)cc3ccnc(c13)C2=O	> 46
C=C1CC[C@H]2C(C)(C)[C@H](O)CC[C@]2(C)[C@@H]1COc1ccc2ccc(=O)oc2c1	> 46
COc1ccc(-c2oc3cc(OC)c(OC(C)=O)c(OC)c3c(=O)c2OC)cc1OC(C)=O	> 46
CC1(NC[C@@H](O)COc2cccc3[nH]ccc23)CCC(C(C)(C)NC(=O)CBr)CC1 (stereo not given in full)	> 46
O[C@@H]1[C@@H]2c3cc4c(cc3CN3CCC(=C[C@@H]1O)[C@H]23)OCO4	> 20.6
COc1cc(-c2cc(=O)c3ccccc3o2)ccc1O	> 46
CCNC(=O)[C@@H]1O[C@@H](n2cnc3c(N)nc(NCCc4ccc(CCC(=O)O)cc4)nc32)[C@H](O)[C@@H]1O	> 46
CC(C)[C@@H](CC(=O)N[C@@H]1CCNC[C@H]1C(=O)N[C@H](CC(=O)N[C@@H](CCC(=O)O)CC(=O)O)Cc1c[nH]c2ccccc12)NC(=O)C[C@H](CO)NC(=O)[C@@H]1CCCC[C@H]1N	> 46
Cc1cc(-c2cc(C)c(O)c(C(C)(C)C)c2)cc(C(C)(C)C)c1O	> 9.22
OC[C@@H]1O[C@@H](n2cnc3cncnc32)[C@@H](O)[C@H]1O	> 46
CC(C)C[C@@H](CC(=O)N[C@@H](CCC(=O)O)CC(=O)O)NC(=O)[C@@H]1CNCC[C@H]1NC(=O)C[C@@H](NC(=O)C[C@H](Cc1c[nH]c2ccccc12)NC(=O)[C@@H]1CNCC[C@H]1N)C(C)C	> 46
CC[C@]1(O)C[C@H]2CN(CCc3c([nH]c4ccccc34)[C@](C(=O)OC)(c3cc4c(cc3OC)N(C)[C@@H]3[C@](O)(C(=O)OC)[C@H](OC(C)=O)[C@]5(CC)C=CCN6CC[C@]43[C@@H]65)C2)C1	> 46
NCCC[C@@H](CC(=O)N[C@@H]1CCCC[C@H]1C(=O)N[C@H](CC(=O)N[C@@H](CCC(=O)O)CC(=O)O)Cc1ccccc1)NC(=O)C[C@H](Cc1ccccc1)NC(=O)[C@@H]1CCCC[C@H]1N	> 46
CCOC(=O)C1=C(C)NC(C)=C(C(=O)OC)[C@@H]1c1cccc(Cl)c1Cl	> 20.6
O=c1c(O)c(-c2cccc(O)c2)oc2ccccc12	> 46
CC(C)C[C@@H](CC(=O)N[C@@H](CCCN)CC(=O)N[C@@H]1CCCC[C@H]1C(=O)N[C@H](CC(=O)N[C@@H](CCC(=O)O)CC(=O)O)CC(C)C)NC(=O)[C@@H]1CCCC[C@H]1N	> 46
